± gives the standard deviation of the averaged measurements.
Columns and labels:
Details in all cases: concentration: 10 µM; 24 h
HCC1569 [1] = experiment: cell number relative to DMSO (% of DMSO); higher = more cells (less growth inhibition / toxicity)
How it was run: (§1)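 H1.0 nuclear intensity or cell number is expressed as percent of the plate control, with the median of replicates taken. HCC1569 and TDF cells were treated with compounds at 10 µM for 24 h at 37 °C, in triplicate, then fixed and immunostained for H1.0 with DAPI as a nuclear stain. HCC1569 values were smoothed to correct for positional effects.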

TDF [2] = experiment: as above
How it was run: as §1

TDF [3] = experiment: H1.0 immunofluorescence intensity relative to DMSO (% of DMSO); higher = stronger H1.0 induction, active = 120 or more
How it was run: as §1

HCC1569 [4] = experiment: H1.0 immunofluorescence intensity relative to DMSO (% of DMSO); higher = stronger H1.0 induction, active = 140 or more
How it was run: as §1
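Wherever H1.0 immunofluorescence intensity relative to DMSO is given: TDF is a line of transformed human dermal fibroblasts of mesenchymal origin.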
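Wherever cell number relative to DMSO is given: TDF denotes transformed human dermal fibroblasts of mesenchymal origin.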

SMILES	cell number (HCC1569 [1])	cell number (TDF [2])	H1.0 immunofluorescence intensity (TDF [3])	H1.0 immunofluorescence intensity (HCC1569 [4])
Nc1nc(N)c2nc(CNc3ccc(C(=O)NC(CCC(=O)O)C(=O)O)cc3)cnc2n1 (stereo unspecified) [Aminopterin]	80.8	87.6	87.8 (inactive)	75.9 (inactive)
NC(N)=NC(=O)c1nc(Cl)c(N2CCCCCC2)nc1N [5-(N,N-hexamethylene)amiloride]	96	85.1	113 (inactive)	100 (inactive)
CCOC(OCC)P(=O)(O)CCCNCc1ccc(Cl)c(Cl)c1	108	95.6	98.3 (inactive)	102 (inactive)
Nc1c(Br)cc(Br)cc1CNC1CCC(O)CC1 (stereo unspecified) [Ambroxol]	104 ± 5.2	109 ± 5.6	100 (inactive)	103 (inactive)
O=C(Nc1cccc(Nc2nccc(Nc3cccc(C(F)(F)F)c3)n2)c1)C1CC1 [Aurora Kinase Inhibitor III]	63 ± 1.4	35.8 ± 3.4	129 (active)	247 (active)
O=C(COc1ccc(C(=O)c2ccccc2)cc1)NC1CCN(Cc2ccccc2)CC1 [2-(4-benzoylphenoxy)-N-(1-benzyl-4-piperidinyl)acetamide]	81.9	78.3	118 (inactive)	158 (active)
CC(C=CC=C(C)C=CC1=C(C)CCCC1(C)C)=CC=CC=C(C)C=CC=C(C)C=CC1=C(C)CCCC1(C)C	101	106	101 (inactive)	103 (inactive)
CCN(CC)CCCC(C)Nc1ccnc2cc(Cl)ccc12 (stereo unspecified) [Chloroquine]	101	99.6	98.2 (inactive)	93.6 (inactive)
CC(=O)C1(O)CCC2C3CCC4=CC(=O)CCC4(C)C3CCC21C (stereo unspecified) [17- Hydroxyprogesterone]	104	96	94 (inactive)	104 (inactive)
CN1CCCN=C1C=Cc1cccs1.O=C(O)c1cc2ccccc2c(Cc2c(O)c(C(=O)O)cc3ccccc23)c1O [Pyrantel Pamoate]	94.4	109	88.8 (inactive)	115 (inactive)
O=C(CCCN1CCC(O)(c2ccc(Cl)cc2)CC1)c1ccc(F)cc1 [Haloperidol]	91 ± 7.7	92.6 ± 3.7	101 (inactive)	117 (inactive)
NC(=O)NO [Hydroxyurea]	103	108	93.9 (inactive)	91.8 (inactive)
CCOC(=O)CNC(=O)[C@@H]1CCCN1C(=O)Cc1ccccc1	102	109	97.4 (inactive)	87.1 (inactive)
CC1OC(OCC2OC(Oc3cc(O)c4c(c3)OC(c3ccc(O)c(O)c3)CC4=O)C(O)C(O)C2O)C(O)C(O)C1O (stereo unspecified) [Eriocitrin]	101	119	89 (inactive)	84 (inactive)
Cl.Nc1cc(Cl)c(NC2=NCCN2)c(Cl)c1 [p-Aminoclonidine hydrochloride]	100	114	97.1 (inactive)	88.3 (inactive)
CN(C)CCCSc1ccccc1NC(=O)C=Cc1ccccc1 [Cinanserin]	103	102	102 (inactive)	107 (inactive)
Cc1nc(N)sc1-c1ccnc(Nc2ccc(N3CCOCC3)cc2)n1	62.2	42.5	105 (inactive)	99.1 (inactive)
Cc1ccc(OCCSc2ncccn2)c(Br)c1 [2-{[2-(2-bromo-4-methylphenoxy)ethyl]sulfanyl}pyrimidine]	100	105	94 (inactive)	107 (inactive)
Cl.Cl.OCCN1CCN(CCCN2c3ccccc3Sc3ccc(C(F)(F)F)cc32)CC1 [Fluphenazine dihydrochloride]	92.5	96.3	118 (inactive)	133 (inactive)
Nc1nc(=O)c2ncc(=O)[nH]c2[nH]1 [Isoxanthopterin]	104	108	92.2 (inactive)	94.9 (inactive)
CCCn1c(=O)[nH]c(=O)c2[nH]cnc21 [3-n-Propylxanthine]	104	105	92.3 (inactive)	101 (inactive)
CCCCCCCCCCCCCCCCOCC(COP(=O)([O-])OCC[N+](C)(C)C)OC(=O)NC (stereo unspecified)	103	95.7	95.7 (inactive)	101 (inactive)
Nc1[nH]nc2nc3ccccc3nc12 [Cdk1/5 Inhibitor]	99.6	95.2	104 (inactive)	113 (inactive)
Cl.O=c1cc(N2CCOCC2)oc2c(-c3ccccc3)cccc12	87.7	91.7	86.9 (inactive)	141 (active)

Reference: the supplement of paper PMC7156485
